Measurements published in the supplement of paper PMC6992640.
± gives the standard deviation of the averaged measurements.

Columns and labels:
Test in all cases: cell viability (% of vehicle); higher = less cytotoxic
Conditions in all cases: 10 µM; 72 h
HCI01 = test system: HCI01 (cells of a triple-negative basal-like breast cancer xenograft)
HCI03 = test system: HCI03 (cells of an ER-positive luminal breast cancer xenograft)
HCI09 = test system: HCI09 (cells of a triple-negative luminal androgen receptor type breast cancer xenograft)
HCI11 = test system: HCI11 (cells of an ER-positive luminal breast cancer xenograft)
HCI13 = test system: HCI13 (cells of an ER-positive luminal breast cancer xenograft)
HCI16 = test system: HCI16 (cells of a triple-negative basal-like breast cancer xenograft)
UCD52 = test system: UCD52 (cells of a triple-negative basal-like breast cancer xenograft)
WHIM2 = test system: WHIM2 (cells of a triple-negative basal-like breast cancer xenograft)
WHIM30 = test system: WHIM30 (cells of a triple-negative basal-like breast cancer xenograft)
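Also: PDX cells carrying CMV promoter-driven luciferase, viability read as total photon flux per second by IVIS imaging following D-luciferin, vehicle control 0.1% DMSO.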

| Compound | cell viability (HCI01) | cell viability (HCI03) | cell viability (HCI09) | cell viability (HCI11) | cell viability (HCI13) | cell viability (HCI16) | cell viability (UCD52) | cell viability (WHIM2) | cell viability (WHIM30) |
| --- | --- | --- | --- | --- | --- | --- | --- | --- | --- |
| COc1c2occc2cc2ccc(=O)oc12 [8-Methoxypsoralen] | 116 ± 17 | 147 | 99.5 ± 6.5 | 104 | 121 ± 13 | 122 | 106.6 ± 0.24 | 101 ± 17 | 97.9 ± 1.8 |
| Cl.c1ccc(CN(CC2=NCCN2)c2ccccc2)cc1 [Antazoline HCl] | 133.9 ± 0.91 | 123 | 103 ± 1.1 | 119 | 109 ± 9.2 | 144 | 66.7 ± 18 | 92.52 ± 0.86 | 102 ± 8.3 |
| CC(C)C1C(=O)NC(CCCN=C(N)N)C(=O)NCC(=O)NC(CC(=O)O)C(=O)NC(Cc2ccccc2)C(=O)N1C (configuration not stated) [Cilengitide] | 114 ± 9.1 | 76.7 | 125 ± 49 | 97.4 | 124 ± 12 | 91 | 84.4 ± 5.5 | 94.1 ± 6.8 | 143 ± 14 |
| Cc1c(O)cccc1C(=O)NC(CSc1ccccc1)C(O)CN1CC2CCCCC2CC1C(=O)NC(C)(C)C (configuration not stated) [Nelfinavir] | 117 ± 39 | 93.4 | 52.9 ± 40 | 97.2 | 89.3 ± 0.59 | 101 | 68.7 ± 4 | 89.2 ± 16 | 61.5 ± 6.5 |
| CN1CCCN=C1C=Cc1cccs1.O=C(O)c1cc2ccccc2c(Cc2c(O)c(C(=O)O)cc3ccccc23)c1O [Pyrantel Pamoate] | 82.3 ± 44 | 117 | 114 ± 12 | 101 | 146 ± 13 | 109 | 99.5 ± 12 | 95.8 ± 17 | 130 ± 3 |
| Cl.O=C(c1ccc(OCCN2CCCCC2)cc1)c1c(-c2ccc(O)cc2)sc2cc(O)ccc12 [Raloxifene HCl] | 163 ± 35 | 71.2 | 33.7 ± 1.3 | 116 | 50.8 ± 3 | 182 | 80.5 ± 3.9 | 44 ± 7.1 | 156.6 ± 1.1 |
| CO/N=C(\C(=O)N[C@@H]1C(=O)N2C(C(=O)[O-])=C(COC(C)=O)CS[C@H]12)c1csc(N)n1.[Na+] [Cefotaxime (sodium salt)] | 94.8 ± 14 | 121 | 105 ± 3.7 | 74.9 | 155 ± 13 | 107 | 116.5 ± 0.35 | 99.12 ± 0.99 | 136.3 ± 0.17 |
| Cl.Nc1c2c(nc3ccccc13)CCCC2 [Tacrine hydrochloride] | 81.8 ± 14 | 119 | 90.7 ± 4.3 | 97 | 87.7 ± 6.4 | 98.3 | 96.6 ± 4.1 | 76.3 ± 2.9 | 87.06 ± 0.45 |
| Cl.NC(N)=NC(N)=NCCc1ccccc1 [Phenformin HCl] | 117 ± 7.8 | 114 | 53.2 ± 5.3 | 110 | 58.8 ± 5.4 | 94.6 | 78.7 ± 3.6 | 95.4 ± 15 | 90.3 ± 11 |
| O=C1NC([O-])=NC1(c1ccccc1)c1ccccc1.[Na+] [Phenytoin sodium] | 97.2 ± 10 | 142 | 96.6 ± 14 | 101 | 104 ± 9.4 | 114 | 91.6 ± 8.2 | 105 ± 7.8 | 118 ± 8.7 |
| CN1C(C(=O)Nc2ccccn2)=C(O)c2ccccc2S1(=O)=O [Piroxicam] | 103 ± 9.8 | 102 | 53.8 ± 29 | 133 | 103 ± 3.6 | 90.5 | 88.27 ± 0.58 | 91.5 ± 17 | 117 ± 13 |
| Cc1ccc(=O)n(-c2ccccc2)c1 [Pirfenidone] | 92.4 ± 3 | 99.8 | 103 ± 26 | 89.4 | 106 ± 4.5 | 91.3 | 85.5 ± 5.1 | 97 ± 15 | 111 ± 11 |
| CC(C)Cc1ccc(C(C)C(=O)O)cc1 (configuration not stated) [Ibuprofen] | 124 ± 28 | 115 | 110 ± 24 | 104 | 133 ± 7.1 | 90.2 | 88.9 ± 4.3 | 102 ± 13 | 104 ± 4.4 |
| CCNC1(C(N)=O)CCN(c2ncnc3c2nc(-c2ccccc2Cl)n3-c2ccc(Cl)cc2)CC1.Cl | 83 ± 14 | 86 | 39.3 ± 16 | 75 | 81 ± 13 | 92.1 | 63.4 ± 1.6 | 89.6 ± 5.2 | 109 ± 9.3 |
| COC(=O)C1=COC(OC2OC(CO)C(O)C(O)C2O)C2C(CO)=CCC12 (configuration not stated) [Geniposide] | 104 ± 24 | 158 | 104 ± 21 | 98.3 | 95.3 ± 7.7 | 116 | 116 ± 1.3 | 83.6 ± 4.8 | 96.53 ± 0.79 |
| CNS(=O)(=O)CCc1ccc2[nH]cc(C3CCN(C)CC3)c2c1.Cl [Naratriptan] | 102 ± 13 | 127 | 96.7 ± 4.1 | 72.5 | 86.22 ± 0.42 | 105 | 103 ± 1.1 | 91.5 ± 8 | 109 ± 7.3 |
| C[N+](C)(C)CCO.[Cl-] [Choline Chloride] | 135 ± 42 | 120 | 89.2 ± 11 | 78.8 | 73.78 ± 0.7 | 116 | 85.6 ± 10 | 105 ± 17 | 101 ± 3.5 |
| CCCS(=O)(=O)Nc1ccc(F)c(C(=O)c2c[nH]c3ncc(-c4ccc(Cl)cc4)cc23)c1F [Vemurafenib (PLX4032, RG7204)] | 118 ± 12 | 195 | 114 ± 7.1 | 98.3 | 106 ± 4.2 | 102 | 108 ± 1.8 | 102.2 ± 0.85 | 185 ± 5.3 |
